NPC1 prom act: NPC1 promoter activation; Huh7 NPC1 promoter luciferase reporter, 24 h; Potency, µM (top dose mostly 9.22 µM), hits mostly activators; 320,000 tested, 2.4% active; AID 485313; note: nearly all actives have a fitted effect of over 60% in size
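Luminescence read-out of NPC1 promoter-driven luciferase in stably transfected Huh7 cells; compounds delivered in DMSO and left 24 h at 37C, 5% CO2, qHTS titration format.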
Rab9 promoter act: activators of Rab9 promoter | Huh7 Rab9 promoter-luciferase reporter, luminescence, 24 h | 320,000 tested, 2.8% active | Potency, µM (highest dose often 9.22 µM), most hits filed as activators | AID 485297; note: nearly all actives have a fitted effect of over 60% in size
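Cell-based reporter: Huh7 stable for Rab9 promoter-driven luciferase, plated in reduced-serum medium with 10% FBS at 1500 cells/well, compound-treated 24 h at 37 °C, luminescence read after 10 min reagent.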
FLuc counter: firefly luciferase modulation, counter-screen for miR-21 project | P08659 | purified FLuc, Km substrates, luminescence inhibition | Potency, µM (doses to about 57.5 µM), most hits filed as inhibitors | 360,000 tested, 6.9% active; note: nearly all actives have a fitted effect of over 55% in size
Target sequence (P08659 whole entry, looked up): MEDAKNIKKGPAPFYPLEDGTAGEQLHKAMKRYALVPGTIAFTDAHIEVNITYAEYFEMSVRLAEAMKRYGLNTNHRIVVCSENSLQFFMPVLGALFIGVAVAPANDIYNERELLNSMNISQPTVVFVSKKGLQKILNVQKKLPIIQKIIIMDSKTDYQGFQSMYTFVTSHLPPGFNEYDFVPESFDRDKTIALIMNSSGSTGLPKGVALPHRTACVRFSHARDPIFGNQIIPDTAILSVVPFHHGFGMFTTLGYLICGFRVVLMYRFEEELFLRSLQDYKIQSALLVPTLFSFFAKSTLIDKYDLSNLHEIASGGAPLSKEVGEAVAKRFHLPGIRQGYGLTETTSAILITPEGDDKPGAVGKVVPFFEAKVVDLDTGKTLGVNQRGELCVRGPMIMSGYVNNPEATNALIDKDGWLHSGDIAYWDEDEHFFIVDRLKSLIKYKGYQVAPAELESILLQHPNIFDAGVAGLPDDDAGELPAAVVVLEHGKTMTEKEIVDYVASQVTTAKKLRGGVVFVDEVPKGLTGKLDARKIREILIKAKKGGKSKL
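Biochemical qHTS of compounds, final roughly 60 µM downward over six points, against 10 nM purified firefly luciferase using Km concentrations of substrates (10 uM D-luciferin, 10 uM ATP) in Tris acetate pH 7.5 buffer; luminescence output.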
ELG1 repair inh: blocks ELG1-dependent DNA repair in HEK293T cells; HEK293T ELG1-luciferase reporter, luminescence, 16 h; DNA damage induced by 5-fluorouridine; Potency, µM (titrated, usually from 46.1 µM), actives largely listed as inhibitors; 330,000 tested, 2.3% active; AID 504467; note: nearly all actives have a fitted effect of over 55% in size
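Overnight (16 hr) co-exposure of 2,000 cells/well to 5-fluorouridine and compound at 37 °C preceded detection. Luciferase was quantified via ONE-Glo luminescence; loss of signal denotes inhibition.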
ELG1 genotox: induces genotoxicity in HEK293T cells with luciferase-tagged ELG1. HEK293T ELG1-luciferase reporter, luminescence, 16 h. Potency, µM (doses to about 46 µM), actives largely listed as activators. 330,000 tested, 1.3% active; note: nearly all actives have a fitted effect of over 60% in size
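After overnight (16 hr) compound treatment at 37 °C, ELG1-luciferase HEK293T cells were lysed with ONE-Glo; luminescence quantified 30 min later at room temperature.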
SMN2 splice up: SMN2 splice variant enhancement. 210,000 tested, 2.8% active. Potency, µM (top dose mostly 46.1 µM), most hits filed as activators. AID 1458. HEK293 SMN2-luciferase splicing reporter, luminescence, 30-36 h; note: nearly all actives have a fitted effect of over 55% in size
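HEK293 cells carry an SMN2 […]–luciferase reporter in which exon 7 inclusion puts luciferase in frame. Cells were plated 10-12 h before compound addition, then incubated 30-36 h at 37C. ONE-Glo luminescence was read; sodium butyrate at 4.5 mM final served as control.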
A number is an active result; i = inactive; ? = inconclusive; nt = no result given; [ ] = remark or other dose. An excerpt weighted towards active compounds, which were near 9.2% of everything screened. Calls come from the whole dose curve; as a rule, active = well fitted curve in the direction sought with a large enough effect; inconclusive = small, poorly fitted or top-dose-only effect, or another doubt; inactive = no such curve, though single readings can be large; an effect the other way counts as inactive or inconclusive.

SMILES	NPC1 prom act	Rab9 promoter act	FLuc counter	ELG1 repair inh	ELG1 genotox	SMN2 splice up
Cc1ccccc1NC(=S)Nc1ccc2[nH]c(=O)[nH]c2c1	i	i	i	i	i	nt
Oc1ccc(-c2nnc(SCc3ccccc3)o2)cc1	?	i	26.9µM	?	?	nt
COc1ccc2c(=O)cc(-c3ccncc3)oc2c1OC	nt	nt	nt	nt	nt	i[9.22 µM]
Cc1ccc(C)c(N=Cc2c(O)c3ccccc3oc2=O)c1	i	i	3.01µM	i	i	nt
CCc1nnc(NC(=O)[C@@H](NC(=O)c2cccc(S(=O)(=O)N(CC)CC)c2)C(C)C)s1	i	i	i	i	i	i
CC(C)NC(=O)CN1C(=O)CSc2ccc(S(=O)(=O)N3CCCC3)cc21	i	i	i	i	i[9.26 µM]	nt
Cc1cccc(-n2nnc(C(=O)NCc3ccc4c(c3)OCO4)c2N)c1	i	i	i	i	i	i
CCCCCC1CCC(C(=O)N2CCOCC2)CC1 (configuration not stated)	i	i	i	i	i	nt
O=C(O)CCc1cc(I)c(O)c(I)c1	nt	nt	nt	nt	nt	i
C[C@H](CO)N1C[C@H](C)[C@@H](CN(C)S(=O)(=O)c2cn(C)cn2)Oc2ccc(NS(=O)(=O)c3ccccc3)cc2C1=O	nt	nt	nt	i	i	nt
O=C(N/N=C/c1ccccc1O)c1ccncc1	i	i	?	i	i	nt
CC(=O)c1ccc(OCC(=O)OCC(=O)N(CC(C)C)c2c(N)n(Cc3ccccc3)c(=O)[nH]c2=O)cc1	i	i	i	i	i	nt
Cc1cccc(C(=O)N2CCCC(c3nc(-c4ccc(C)o4)no3)C2)c1 (configuration not stated)	?	4µM	?	?	i	nt
COc1ccc(-n2c(-c3ccc(Cl)cc3)c[n+]3c2CCCCC3)cc1	i	i	i	5.8µM	i	nt
Cc1ccc(S(=O)Cc2ccc(C(=O)NCc3ccc(OC(C)C)cc3)o2)cc1 (configuration not stated)	nt	nt	i	nt	nt	nt
COc1cc(OC)cc(-c2nnc(Nc3nc4c(F)cccc4s3)o2)c1	i	i	?	i	i	i
Cc1cc(NC(=O)c2coc(=O)c(Br)c2)ccc1C(C)C	i	?	5.4µM	?	?	nt
CCCC1=NN2C(=N)/C(=C\c3cc(C)n(Cc4ccccc4)c3C)C(=O)N=C2S1	i	i	?	i	i	nt
Cn1c(SCc2ccccc2Cl)nc2ccccc21	2.51µM	?	6.01µM	?	5.8µM	i
CCS(=O)(=O)c1ccc(O)c(NC(=O)COc2ccc(OC)cc2)c1	i	i	?	i	i	i
O=c1cc(-c2ccc(O)c(O)c2)oc2ccc3ccccc3c12	?	i	2.4µM	?	1.5µM	nt
O=C1CCC/C(=N/NC(=O)c2sc3ccccc3c2Cl)C1	?	?	15.1µM	?	i	nt
O=S(=O)(Nc1cccc(-c2ccc(N3CCCCCC3)nn2)c1)c1ccc(F)cc1	?	?	5.4µM	?	?	nt
Cc1cc(OCC(=O)Nc2cnn(CCCC(=O)O)c2)ccc1[N+](=O)[O-]	i	i	i	i	i	nt
CCOc1ccc(Nc2c3ccccc3nc3ccccc23)cc1	i	i	i	5.8µM	i	nt
CCS(=O)(=O)N1CCC(n2c(C(F)(F)F)nc3cccnc32)CC1	nt	nt	i	nt	nt	nt
CCN(CC)c1ccc(/C=N/N=C(c2ccccc2)c2ccccc2)c(O)c1	i	i	i	i	i	i
COc1ccc(NC(=O)c2scc(S(=O)(=O)C(C)C)c2N)cc1	2.51µM	1.12µM	6.01µM	?	?	nt
CCCCCC(=O)Nc1nc(C)c(-c2csc(Nc3ccc(Cl)cc3)n2)s1	i	i	?	?	i	i

Bioassay records as filed in PubChem.
